± gives the uncertainty stated by the source.
test system: FLX1; test: cell viability z-score within plate (CellTiter-Glo), mean of 3 biological replicates; higher = higher viability relative to plate (less growth inhibition); conditions: 2 µM; time (hr): 120
Description: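 FLX1 fibrolamellar carcinoma cells (DNAJB1-PRKACA fusion), 600 cells/well in 384-well plates, treated with a Selleck kinase inhibitor library (L1200) at 2 uM for 5 days (120 hr); viability by CellTiter-Glo. A z-score was computed within each plate and averaged over three biological replicates.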

| Compound | cell viability z-score within plate |
| --- | --- |
| O=C(NOCC1CC1)c1ccc(F)c(F)c1Nc1ccc(I)cc1Cl | 0.606 ± 0.25 |
| COc1ccc(-c2ccc3ncc4c(c3c2)n(-c2ccc(N3CCNCC3)c(C(F)(F)F)c2)c(=O)n4C)cn1 | 0.514 ± 0.38 |
| O=C(/C=C/c1ccc2ccccc2n1)c1ccncc1 | 0.276 ± 0.49 |
| CCOc1cc2ncc(C#N)c(Nc3ccc(F)c(Cl)c3)c2cc1NC(=O)/C=C/CN(C)C [Pelitinib (EKB-569)] | -1.38 ± 0.64 |
| CS(=O)(=O)N1CCc2c(-c3cnc(N)nc3)nc(N3CCOCC3)nc21 | 0.617 ± 0.29 |
| CN1CCN(c2cccc(Nc3nc4c(-c5ccc(S(C)(=O)=O)cc5)cccn4n3)c2)CC1 | 1.01 ± 0.27 |
| COc1cc(N2CCC(N(C)C)CC2)ccc1Nc1ncc(Cl)c(Nc2ccccc2P(C)(C)=O)n1 | 0.0333 ± 0.4 |
| O=C1NC(=O)C(c2ccccc2[N+](=O)[O-])=C1Nc1ccc(O)c(Cl)c1 | 0.229 ± 0.58 |
| Cc1ccc(NC(=O)c2ccc(CN3CCN(C)CC3)cc2)cc1Nc1nc(-c2cccnc2)cs1 [Masitinib (AB1010)] | -1.52 ± 1.2 |
| COc1ccc(S(=O)(=O)N(C(C)=O)c2ccccc2/C=C/c2cc[n+]([O-])cc2)cc1 | 0.21 ± 0.36 |
| Cc1cc(N2CCOCC2)cc2[nH]c(-c3c(NC[C@@H](O)c4cccc(Cl)c4)cc[nH]c3=O)nc12 | -0.387 ± 0.41 |
| COc1cc2c(c(OC)c1OC)-c1c(cc3c(c1OC)OCO3)CC(C)C(C)C2 (stereo not given) [Schisandrin B (Sch B)] | 0.407 ± 0.2 |
| O=C(Cc1ccc(-c2ccc(OCCN3CCOCC3)cc2)cn1)NCc1ccccc1 | 0.711 ± 0.45 |
| CCn1c(N)c(C(=O)NC)c(=O)c2ccc(C#CC(C)(O)COC)nc21 (stereo not given) | -1.49 ± 1.7 |
| NC(=O)c1ccc(N(C(N)=O)c2c(F)cccc2F)nc1-c1ccc(F)cc1F | -1.05 ± 0.15 |
| Cc1nc(N)sc1-c1ccnc(Nc2ccc(N3CCOCC3)cc2)n1 | 0.352 ± 0.28 |
| N#Cc1c(NC(=O)c2cccc3ccccc23)sc2c1CCCC2 [JNK Inhibitor IX] | 0.195 ± 0.75 |
| CNC(=O)c1cccc(-c2ccc3c(N4CCOC[C@@H]4C)nc(N4CCOC[C@@H]4C)nc3n2)c1 [Vistusertib (AZD2014)] | -0.936 ± 1.4 |
| CCS(=O)(=O)c1cccc(-c2cc(C(=O)NC3CCN(C)CC3)c(C)c3[nH]c4ncc(C)cc4c23)c1 | 0.278 ± 0.45 |

| Compound | cell viability z-score within plate |
| --- | --- |
| O=C(Nc1c[nH]nc1-c1nc2ccc(CN3CCOCC3)cc2[nH]1)NC1CC1 | 0.178 ± 0.39 |
| CNCc1ccc(-c2cc(-c3nc(-c4ccc(S(=O)(=O)C(C)C)cc4)cnc3N)on2)cc1 | 0.59 ± 0.39 |
| COc1ccc(COc2cc3oc(=O)c4cc(C(C)O)ccc4c3cc2OC)cc1 (stereo not given) [Palomid 529 (P529)] | 0.0682 ± 0.42 |
| COc1ccc(CNC(=O)Nc2ncc([N+](=O)[O-])s2)cc1 | 0.771 ± 0.6 |
| Cc1cc(Nc2cc(N3CCN(C)CC3)nc(/C=C/c3ccccc3)n2)n[nH]1 | 0.628 ± 0.19 |
| C=CC(=O)Nc1cccc(Nc2nc(Nc3ccc(N4CCN(C(C)=O)CC4)cc3OC)ncc2C(F)(F)F)c1 [Rociletinib (CO-1686, AVL-301)] | -0.855 ± 0.71 |
| CN(C)Cc1cccc(N=C(c2ccccc2)c2c(O)[nH]c3cc(C(=O)N(C)C)ccc23)c1 | 0.69 ± 0.34 |
| O=c1cc(N2CCOCC2)oc2c(-c3ccccc3)cccc12 | 0.828 ± 0.37 |
| COc1cc2nccc(Oc3ccc(NC(=O)NC4CC4)c(Cl)c3)c2cc1C(N)=O [Lenvatinib (E7080)] | -0.399 ± 0.11 |
| NC(=O)Nc1sc(-c2ccc(F)cc2)cc1C(N)=O | -0.156 ± 0.51 |
| Cn1cc(-c2ccc3nnc(C(F)(F)c4ccc5ncccc5c4)n3n2)cn1 | -0.299 ± 0.51 |
| COc1cc(Nc2ncc(F)c(Nc3ccc4c(n3)NC(=O)C(C)(C)O4)n2)cc(OC)c1OC | 0.701 ± 0.4 |
| N#CC[C@H](C1CCCC1)n1cc(-c2ncnc3[nH]ccc23)cn1 | 0.242 ± 0.22 |
| Cn1ncc(Cl)c1-c1cc(C(=O)N[C@H](CN)Cc2ccc(F)c(F)c2)oc1Cl | -0.657 ± 0.15 |
| Nc1cc(C(F)(F)F)c(-c2cc(N3CCOCC3)nc(N3CCOCC3)n2)cn1 [Buparlisib (BKM120, NVP-BKM120)] | -0.0175 ± 0.38 |
| CCn1c(-c2nonc2N)nc2c(C#CC(C)(C)O)ncc(OC[C@H]3CCCNC3)c21 | -1.24 ± 0.86 |
| O=C(NOC[C@H](O)CO)c1ccc(F)c(F)c1Nc1ccc(I)cc1F | -1.16 ± 0.84 |
| Clc1ccc(Nc2nnc(Cc3ccncc3)c3ccccc23)cc1 [Vatalanib (PTK787) 2HCl] | -0.254 ± 0.59 |
| C=CC(=O)Nc1cccc(Oc2nc(Nc3ccc(N4CCN(C)CC4)cc3OC)ncc2Cl)c1 | 0.221 ± 0.37 |

test system: FLX1 + dox-induced PRKAR1A G325D; test: difference in log2 fold change of viability vs plate median (dox-induced PRKAR1A G325D minus uninduced); higher = compound less effective when PKA is inhibited; conditions: concentration: not stated (2 or 5 uM); 5 days
Description: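 For each plate a log2 fold change vs the plate median was derived, and the values without dox were subtracted from those with dox, averaged over three biological replicates.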

| Compound | difference in log2 fold change of viability |
| --- | --- |
| CCOc1cc2ncc(C#N)c(Nc3ccc(F)c(Cl)c3)c2cc1NC(=O)/C=C/CN(C)C [Pelitinib (EKB-569)] | 0.0327 |
| COc1cc2c(c(OC)c1OC)-c1c(cc3c(c1OC)OCO3)CC(C)C(C)C2 (stereo not given) [Schisandrin B (Sch B)] | 0.277 |
| COc1ccc(COc2cc3oc(=O)c4cc(C(C)O)ccc4c3cc2OC)cc1 (stereo not given) [Palomid 529 (P529)] | -0.0394 |
| Cc1cc(Nc2cc(N3CCN(C)CC3)nc(/C=C/c3ccccc3)n2)n[nH]1 | -0.0361 |
| N#CC[C@H](C1CCCC1)n1cc(-c2ncnc3[nH]ccc23)cn1 | 0.145 |
| Nc1cc(C(F)(F)F)c(-c2cc(N3CCOCC3)nc(N3CCOCC3)n2)cn1 [Buparlisib (BKM120, NVP-BKM120)] | 0.841 |
| Clc1ccc(Nc2nnc(Cc3ccncc3)c3ccccc23)cc1 [Vatalanib (PTK787) 2HCl] | 0.168 |

Reference: the supplement of paper PMC9925115
